For 17 compounds, growth results are on record in PubChem BioAssay (NCI).

This is part of a sample that, as a whole, favours compounds with a hit. Of some 83,000 tested, about 20% had one in any assay.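 Percent growth is the endpoint: 0 to 100 indicates growth inhibition (40 means 60% inhibition), 0 means no net growth, and negative values indicate cell death.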 A number with no mark means an inactive call. Calls of active or inactive are those of the source. The calls were made as follows: active = growth percent below 10; inactive = the rest.

Test systems include T-47D breast; BT-549 breast; MDA-MB-435 melanoma; SW-620 colon; MCF7 breast; HCT-116 colon; HCC-2998 colon; KM12 colon.
What all share (test): NCI-60 one-dose screen, 48 h (100 = growth as untreated, 0 = no growth, -100 = all killed)
Holding throughout (settings): 10 µM unless noted

As for `CCOP(=O)(OCC)/C(=C\N1C(=O)CC(=O)NC1=S)C(=O)OC`, the growth in the assay with T-47D breast was 95%; in the assay with BT-549 breast, 116%; with MDA-MB-435 melanoma, 102%; in the assay on SW-620 colon, 101%; in the assay with MCF7 breast, 94.7%; in the assay on HCT-116 colon it was 115%. In addition, the growth with HCC-2998 colon is 85.7%; in the assay with KM12 colon it was 105%.

In the case of `COc1cc(C(=O)O)c(O)c(C(C)(C)C)c1`, the growth in the assay with T-47D breast was 103%; in the assay with BT-549 breast, 105%; in the assay with MDA-MB-435 melanoma it was 104%; with SW-620 colon, 106%; in the assay with MCF7 breast it was 97.4%; with HCT-116 colon, 101%. In addition, the growth in the assay on HCC-2998 colon was 96.7%; in the assay with KM12 colon, 104%.

For the compound `COc1cc(OC)c(NC(=O)C(Sc2nc(C)cc(C)c2C#N)c2ccccc2)cc1Cl` (stereo unspecified), the growth in the assay with T-47D breast is 95.9%; with BT-549 breast it was 81.7%; with MDA-MB-435 melanoma it was 105%; in the assay with SW-620 colon, 107%; in the assay with MCF7 breast, 95.5%; with HCT-116 colon it was 86.7%. The growth with HCC-2998 colon was 111%; in the assay with KM12 colon, 96.4%.

In the case of `S=c1nc(-c2ccccn2)c(-c2ccccn2)n[nH]1`, the growth in the assay on T-47D breast was 93.9%; in the assay on BT-549 breast, 101%; in the assay on MDA-MB-435 melanoma, 110%; with SW-620 colon, 106%; in the assay with MCF7 breast, 96.9%; with HCT-116 colon, 100%. For the same compound, the growth in the assay with HCC-2998 colon is 99.5%; in the assay on KM12 colon it was 97.4%.

`NCCCN1CCCC1=O`: the growth was 115% in the assay with T-47D breast; 110% in the assay on BT-549 breast; 124% in the assay with MDA-MB-435 melanoma; 108% in the assay on SW-620 colon; 104% in the assay on MCF7 breast; 107% in the assay with HCT-116 colon. Besides, the results for the growth in the assay with HCC-2998 colon and in the assay on KM12 colon were 100% and 104%, respectively.

In the case of `Cc1ccc(S(=O)(=O)NC(=O)NCCSSCCNC(=O)NS(=O)(=O)c2ccc(C)cc2)cc1`, the growth in the assay with T-47D breast was 105%; in the assay with BT-549 breast, 125%; in the assay on MDA-MB-435 melanoma it was 101%; in the assay on SW-620 colon it was 98.3%; with MCF7 breast, 103%; in the assay on HCT-116 colon, 113%. The growth was 108% with HCC-2998 colon and 113% with KM12 colon.

`COC1(OC)C2(Cl)C(Cl)=C(Cl)C1(Cl)C1COCC12` (stereo unspecified): the growth was 96.2% in the assay with T-47D breast; 105% in the assay on BT-549 breast; 99% in the assay on MDA-MB-435 melanoma; 85.8% with SW-620 colon; 101% in the assay on MCF7 breast; 91.5% with HCT-116 colon. The growth in the assay with HCC-2998 colon was 105%; in the assay with KM12 colon, 111%.

For `C#CCSc1nnnn1-c1ccccc1`, the growth was 39.6% in the assay with T-47D breast; 76.8% with BT-549 breast; 85.3% in the assay on MDA-MB-435 melanoma; 53.2% with SW-620 colon; 69.3% with MCF7 breast; 71.6% in the assay on HCT-116 colon. Further, the results for the growth with HCC-2998 colon and with KM12 colon were 104% and 77.6%, respectively.

In the case of `Cc1ccccc1CC(N)C(=O)O` (stereo unspecified), the growth is 103% with T-47D breast; 106% with BT-549 breast; 108% with MDA-MB-435 melanoma; 121% in the assay on SW-620 colon; 104% with MCF7 breast; 106% with HCT-116 colon. Also, the results for the growth in the assay with HCC-2998 colon and in the assay with KM12 colon were 117% and 119%, respectively.

Regarding `C1=NCCc2ccccc21`, the growth in the assay on T-47D breast was 86%; in the assay on BT-549 breast, 106%; with MDA-MB-435 melanoma it was 111%; in the assay on SW-620 colon, 98.5%; in the assay on MCF7 breast it was 90.3%; in the assay with HCT-116 colon, 89.7%. Moreover, the growth is 112% with HCC-2998 colon and 110% with KM12 colon.

For `CSCC[C@@H]1C(=O)N(C)[C@H](C(C)(C)C)N1C(=O)c1ccccc1`, the growth in the assay with T-47D breast is 104%; with BT-549 breast, 107%; with MDA-MB-435 melanoma, 106%; in the assay on SW-620 colon it was 102%; in the assay with MCF7 breast, 101%; with HCT-116 colon it was 101%. The growth is 105% in the assay with HCC-2998 colon and 101% in the assay with KM12 colon.

With `CCN(Cc1ccc(Cl)c(Cl)c1)c1ccc2nc(N)nc(N)c2c1C`, the growth is -78% (active) with T-47D breast; 46.4% with BT-549 breast; -77.4% (active) with MDA-MB-435 melanoma; -78.2% (active) with SW-620 colon; -92.9% (active) in the assay on MCF7 breast; -82.4% (active) with HCT-116 colon. Further, the growth in the assay on HCC-2998 colon is -93.6% (active); in the assay on KM12 colon, -92.6% (active).

As for `Nc1ncnc2c1ncn2C1OC(CO)C2OC21` (stereo unspecified), the growth in the assay with T-47D breast is 84.7%; in the assay on BT-549 breast, 110%; in the assay on MDA-MB-435 melanoma, 111%; in the assay with SW-620 colon it was 99.5%; in the assay with MCF7 breast it was 93.6%; with HCT-116 colon it was 108%. In addition, the growth was 105% with HCC-2998 colon and 109% with KM12 colon.

Regarding `CC(=O)NCNC(C)=O`, the growth with T-47D breast is 108%; in the assay on BT-549 breast it was 100%; in the assay with MDA-MB-435 melanoma, 107%; in the assay with SW-620 colon, 107%; in the assay on MCF7 breast, 94%; with HCT-116 colon, 104%. Also, the values for the growth in the assay on HCC-2998 colon and with KM12 colon were 113% and 117%, respectively.

For `c1ccc(Oc2c3ccccc3nc3ccccc23)cc1`, the growth was 56.2% in the assay with T-47D breast; 25.2% with BT-549 breast; -5.48% (active) with MDA-MB-435 melanoma; 19.2% in the assay with SW-620 colon; 14.2% in the assay on MCF7 breast; -25.7% (active) with HCT-116 colon. The growth with HCC-2998 colon was 20.9%; in the assay on KM12 colon, 0.624% (active).

Regarding `CCN1CCCC(N2c3ccccc3Sc3ccccc32)C1` (stereo unspecified), the growth with T-47D breast was 95.6%; in the assay with BT-549 breast it was 116%; with MDA-MB-435 melanoma, 109%; in the assay on SW-620 colon it was 105%; in the assay with MCF7 breast it was 105%; in the assay on HCT-116 colon it was 90.3%. In addition, the growth in the assay with HCC-2998 colon is 103%; in the assay with KM12 colon it was 102%.

With `C/C(O)=C(/C=N/C(=S)Nc1ccccc1)C(=O)Nc1ccccc1C`, the growth in the assay with T-47D breast was 79.6%; in the assay with BT-549 breast, 107%; in the assay with MDA-MB-435 melanoma, 111%; in the assay with SW-620 colon, 106%; with MCF7 breast, 94.9%; in the assay with HCT-116 colon, 109%. The growth in the assay with HCC-2998 colon is 109%; with KM12 colon, 100%.
